Holding throughout (assay): log2 fold change, soluble protein after heating vs DMSO (PISA); higher = thermal stabilisation; K562 cells, 10 uM, 30 min; active = over 0.2 and 3.5 SD of the protein, either way, in both replicates (recomputed)
Compound in experiment [1]: CC[C@@H]1C(=O)N(C)c2cnc(Nc3ccc(C(=O)NC4CCN(C)CC4)cc3OC)nc2N1C1CCCC1
The gist of the method: (§1)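 For each measurement, 10 μM compound was applied for 30 min to K562 cells at 2×10^6 cells/mL. Aliquots were heated for 3 min across 48°C-58°C, pooled, and extracted in PBS with 0.5% NP-40 at 4°C; the supernatant after 21,000xg for 90 min was soluble protein. This was quantified by TMTpro 16plex LC-MS/MS with channel sums equalised, and thermal stability was reported relative to control samples from duplicates, on a log2 fold-change scale.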

Compound in another experiment: CC[C@@H]1C(=O)N(C)c2cnc(Nc3ccc(C(=O)N[C@H]4CC[C@H](N5CCN(CC6CC6)CC5)CC4)cc3OC)nc2N1C(C)C [volasertib]
Put shortly:
as §1

Compound in experiment [2]: CC[C@H](C)N1C=C(C2=C(C=C(C=C21)C3=CN=C(C=C3)N4CCNCC4)C(=O)NCC5=C(C=C(NC5=O)C)C)C
Put shortly:
as §1

Compound in the next experiment: CC[C@H](C)[C@@H](C(=O)N[C@@H]([C@@H](C)O)C(=O)N[C@@H](CC(C)C)C(=O)[C@]1(CO1)C)NC(=O)[C@H]([C@@H](C)CC)N(C)C(=O)C [epoxomicin]
The gist of the method: as §1

Compound in experiment [3]: CCn1c(C(=O)N(C2CC2)C2CC2)cc2c3c(ncn3C)c(Nc3cc(C)n(C)n3)nc21
The gist of the method: as §1

Compound in experiment [4]: CCn1cc(-c2ccnc3[nH]c(-c4cccc(CN(C)C)c4)cc23)c(-c2ccc(NC(=O)N(C)C)cc2)n1
The gist of the method:
as §1

Compound in experiment [5]: CN(C)CC(=O)Nc1ccc2[nH]c(=O)c3ccccc3c2c1
Put shortly:
as §1

Compound in the next experiment: CN(CCOC1=CC=C(C=C1)C[C@H]2C(=O)NC(=O)S2)C3=CC=CC=N3 (racemic) [rosiglitazone]
Put shortly:
as §1

Compound in experiment [6]: CN1C2=C(C3=C1C(=O)N(N=C3)CC4=CC(=CC=C4)N)SC(=C2)S(=O)C
Put shortly:
as §1

Compound in experiment [7]: CN1CCC(CNc2ccc3ncc(-c4cccc(OC(F)(F)F)c4)n3n2)CC1
Put shortly: as §1

Of roughly 7,900 targets only a part is listed; those with a hit were picked by preference. About 0.6% of all pairs of compound and target were hits. Unmarked numbers belong to inactive results.

Sequence of UniProt P55209 (P55209 whole entry, looked up): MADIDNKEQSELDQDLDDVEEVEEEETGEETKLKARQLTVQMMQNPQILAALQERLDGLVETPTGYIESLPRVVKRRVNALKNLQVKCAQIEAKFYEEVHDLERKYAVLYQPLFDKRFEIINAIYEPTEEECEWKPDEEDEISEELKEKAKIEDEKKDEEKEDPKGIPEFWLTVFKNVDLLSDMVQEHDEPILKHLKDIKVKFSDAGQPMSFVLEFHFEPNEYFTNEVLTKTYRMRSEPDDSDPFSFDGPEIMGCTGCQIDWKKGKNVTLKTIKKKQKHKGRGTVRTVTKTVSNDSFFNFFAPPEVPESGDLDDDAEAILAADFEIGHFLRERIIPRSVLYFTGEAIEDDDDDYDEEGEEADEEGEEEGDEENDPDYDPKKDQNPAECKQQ
Sequence of UniProt O95182 (O95182 whole entry, looked up): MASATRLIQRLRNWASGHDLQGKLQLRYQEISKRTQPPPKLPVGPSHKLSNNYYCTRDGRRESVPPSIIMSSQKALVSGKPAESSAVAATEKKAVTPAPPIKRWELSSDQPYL
Sequence of UniProt O14524 (O14524 whole entry, looked up): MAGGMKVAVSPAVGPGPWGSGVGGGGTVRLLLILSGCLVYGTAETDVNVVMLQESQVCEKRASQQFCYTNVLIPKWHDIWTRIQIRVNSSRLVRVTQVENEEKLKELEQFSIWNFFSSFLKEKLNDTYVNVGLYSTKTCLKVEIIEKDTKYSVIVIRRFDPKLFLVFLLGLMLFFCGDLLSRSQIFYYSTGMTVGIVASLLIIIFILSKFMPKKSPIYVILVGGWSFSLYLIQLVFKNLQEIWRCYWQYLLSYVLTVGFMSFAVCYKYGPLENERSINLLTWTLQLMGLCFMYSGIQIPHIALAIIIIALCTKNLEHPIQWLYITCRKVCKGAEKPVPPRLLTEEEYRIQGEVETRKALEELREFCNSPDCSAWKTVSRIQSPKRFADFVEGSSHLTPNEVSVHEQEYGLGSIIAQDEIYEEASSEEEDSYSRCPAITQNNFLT
Sequence of UniProt Q96PU5 (Q96PU5 whole entry, looked up): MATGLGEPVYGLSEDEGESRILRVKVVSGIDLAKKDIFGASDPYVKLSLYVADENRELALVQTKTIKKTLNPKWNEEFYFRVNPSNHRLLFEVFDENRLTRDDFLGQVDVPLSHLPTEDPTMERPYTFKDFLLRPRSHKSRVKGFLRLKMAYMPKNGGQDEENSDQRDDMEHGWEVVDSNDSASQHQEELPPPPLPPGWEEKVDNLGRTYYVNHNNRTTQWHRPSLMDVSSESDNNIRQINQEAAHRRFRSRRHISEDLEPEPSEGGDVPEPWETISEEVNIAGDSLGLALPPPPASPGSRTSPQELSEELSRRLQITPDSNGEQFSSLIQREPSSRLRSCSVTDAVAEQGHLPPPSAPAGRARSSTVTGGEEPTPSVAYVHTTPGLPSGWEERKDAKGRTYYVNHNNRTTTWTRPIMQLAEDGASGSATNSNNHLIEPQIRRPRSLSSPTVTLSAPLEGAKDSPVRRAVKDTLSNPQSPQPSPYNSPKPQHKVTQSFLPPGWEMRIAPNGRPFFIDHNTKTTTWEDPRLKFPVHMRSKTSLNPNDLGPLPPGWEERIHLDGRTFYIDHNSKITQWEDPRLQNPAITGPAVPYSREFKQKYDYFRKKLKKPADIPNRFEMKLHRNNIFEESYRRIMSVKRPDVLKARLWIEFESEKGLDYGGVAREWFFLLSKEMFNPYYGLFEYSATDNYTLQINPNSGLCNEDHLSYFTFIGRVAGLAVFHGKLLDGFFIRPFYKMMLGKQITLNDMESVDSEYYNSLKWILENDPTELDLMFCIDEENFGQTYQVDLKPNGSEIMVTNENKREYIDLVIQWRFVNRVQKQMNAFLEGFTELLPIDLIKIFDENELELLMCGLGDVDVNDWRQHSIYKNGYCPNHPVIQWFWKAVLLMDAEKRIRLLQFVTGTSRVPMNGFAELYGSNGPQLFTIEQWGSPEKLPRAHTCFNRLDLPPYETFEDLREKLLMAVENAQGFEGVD
Sequence of UniProt Q8N5F7 (Q8N5F7 whole entry, looked up): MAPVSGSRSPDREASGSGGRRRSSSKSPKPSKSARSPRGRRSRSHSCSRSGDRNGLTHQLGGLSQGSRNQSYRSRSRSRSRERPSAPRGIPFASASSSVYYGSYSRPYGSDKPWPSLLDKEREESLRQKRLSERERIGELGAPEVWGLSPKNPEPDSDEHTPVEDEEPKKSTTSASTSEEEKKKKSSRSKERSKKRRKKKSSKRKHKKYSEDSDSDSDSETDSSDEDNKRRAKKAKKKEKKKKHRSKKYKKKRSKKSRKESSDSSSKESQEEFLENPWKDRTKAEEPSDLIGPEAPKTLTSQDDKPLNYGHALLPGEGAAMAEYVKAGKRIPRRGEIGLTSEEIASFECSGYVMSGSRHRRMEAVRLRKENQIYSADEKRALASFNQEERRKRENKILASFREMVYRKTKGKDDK
Sequence of UniProt P11586 (P11586 whole entry, looked up): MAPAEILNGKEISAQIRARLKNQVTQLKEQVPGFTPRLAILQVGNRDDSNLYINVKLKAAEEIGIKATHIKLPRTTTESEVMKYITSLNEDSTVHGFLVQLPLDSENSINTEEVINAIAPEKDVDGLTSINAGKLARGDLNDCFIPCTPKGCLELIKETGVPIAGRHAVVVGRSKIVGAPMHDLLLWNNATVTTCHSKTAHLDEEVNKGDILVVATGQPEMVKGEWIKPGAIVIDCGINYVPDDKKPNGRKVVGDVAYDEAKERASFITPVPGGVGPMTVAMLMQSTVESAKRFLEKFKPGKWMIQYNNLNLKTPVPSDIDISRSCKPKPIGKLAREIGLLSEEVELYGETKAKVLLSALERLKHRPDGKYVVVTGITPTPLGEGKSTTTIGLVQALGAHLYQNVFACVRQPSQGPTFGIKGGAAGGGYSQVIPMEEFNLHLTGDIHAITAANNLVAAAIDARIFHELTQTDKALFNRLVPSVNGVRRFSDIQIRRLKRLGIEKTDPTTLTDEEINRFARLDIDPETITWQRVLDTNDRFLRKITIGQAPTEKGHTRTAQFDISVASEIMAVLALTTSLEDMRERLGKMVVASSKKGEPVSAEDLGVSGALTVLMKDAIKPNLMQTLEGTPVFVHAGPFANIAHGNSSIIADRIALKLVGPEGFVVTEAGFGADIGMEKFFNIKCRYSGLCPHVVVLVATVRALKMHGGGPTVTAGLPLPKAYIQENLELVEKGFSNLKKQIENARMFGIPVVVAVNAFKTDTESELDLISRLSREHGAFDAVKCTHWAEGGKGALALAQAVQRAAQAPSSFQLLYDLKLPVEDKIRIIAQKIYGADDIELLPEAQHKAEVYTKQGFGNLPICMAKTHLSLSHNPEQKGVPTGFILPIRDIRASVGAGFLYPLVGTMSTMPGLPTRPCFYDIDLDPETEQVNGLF
Sequence of UniProt Q96D46 (Q96D46 whole entry, looked up): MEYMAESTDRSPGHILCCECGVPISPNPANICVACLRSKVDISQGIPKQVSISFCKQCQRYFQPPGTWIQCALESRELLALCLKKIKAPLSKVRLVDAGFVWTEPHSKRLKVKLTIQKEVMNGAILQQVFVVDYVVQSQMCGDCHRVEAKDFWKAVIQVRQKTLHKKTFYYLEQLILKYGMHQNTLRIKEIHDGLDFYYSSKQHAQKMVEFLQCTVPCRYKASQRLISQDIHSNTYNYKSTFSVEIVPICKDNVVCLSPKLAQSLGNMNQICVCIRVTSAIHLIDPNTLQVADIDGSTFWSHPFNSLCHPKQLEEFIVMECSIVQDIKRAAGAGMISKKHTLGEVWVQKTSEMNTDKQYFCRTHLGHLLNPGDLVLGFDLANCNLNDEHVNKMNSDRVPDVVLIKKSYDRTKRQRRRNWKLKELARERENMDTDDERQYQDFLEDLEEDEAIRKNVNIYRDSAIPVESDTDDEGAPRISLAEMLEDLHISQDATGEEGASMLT
Sequence of UniProt P22059 (P22059 whole entry, looked up): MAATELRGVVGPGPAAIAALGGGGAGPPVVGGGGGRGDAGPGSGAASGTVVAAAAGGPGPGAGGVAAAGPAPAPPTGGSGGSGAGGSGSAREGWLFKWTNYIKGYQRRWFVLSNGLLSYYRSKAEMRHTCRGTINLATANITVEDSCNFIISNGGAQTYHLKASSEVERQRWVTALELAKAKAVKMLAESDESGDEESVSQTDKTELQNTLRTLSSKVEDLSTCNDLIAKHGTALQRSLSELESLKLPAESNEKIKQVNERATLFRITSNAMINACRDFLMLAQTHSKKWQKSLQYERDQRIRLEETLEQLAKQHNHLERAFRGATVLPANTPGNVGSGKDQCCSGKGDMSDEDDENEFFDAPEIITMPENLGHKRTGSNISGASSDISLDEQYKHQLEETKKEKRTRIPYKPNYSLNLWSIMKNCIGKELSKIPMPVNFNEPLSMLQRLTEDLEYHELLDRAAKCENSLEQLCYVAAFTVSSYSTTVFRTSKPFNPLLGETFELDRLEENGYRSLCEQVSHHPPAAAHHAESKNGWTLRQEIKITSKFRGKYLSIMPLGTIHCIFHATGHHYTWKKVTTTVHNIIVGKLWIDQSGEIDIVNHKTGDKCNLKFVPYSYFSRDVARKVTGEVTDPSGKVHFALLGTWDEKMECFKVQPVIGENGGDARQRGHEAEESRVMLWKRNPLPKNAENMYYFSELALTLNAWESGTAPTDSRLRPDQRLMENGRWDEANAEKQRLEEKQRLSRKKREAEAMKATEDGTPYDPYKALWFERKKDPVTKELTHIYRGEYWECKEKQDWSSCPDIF
Sequence of UniProt Q9HAN9 (Q9HAN9 whole entry, looked up): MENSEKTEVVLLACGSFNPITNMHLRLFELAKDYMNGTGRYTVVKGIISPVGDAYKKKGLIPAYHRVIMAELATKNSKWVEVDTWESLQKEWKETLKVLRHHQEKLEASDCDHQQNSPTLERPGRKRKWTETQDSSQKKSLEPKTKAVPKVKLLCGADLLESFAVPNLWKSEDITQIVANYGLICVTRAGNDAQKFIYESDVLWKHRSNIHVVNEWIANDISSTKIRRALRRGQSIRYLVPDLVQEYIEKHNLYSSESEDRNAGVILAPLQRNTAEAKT
Sequence of UniProt P17568 (P17568 whole entry, looked up): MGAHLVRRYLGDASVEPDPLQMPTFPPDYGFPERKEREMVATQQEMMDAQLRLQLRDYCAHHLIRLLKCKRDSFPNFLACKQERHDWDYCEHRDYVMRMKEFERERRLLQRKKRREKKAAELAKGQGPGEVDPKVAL

Regarding MRPS5 (UniProt P82675), the log2 fold change in experiment [1] is 0.005; with volasertib, -0.066; in experiment [2], 0.181; in the experiment with epoxomicin, 0.077; in [3] it was -0.048; in experiment [4], -0.05. The log2 fold change is -0.037 in experiment [5], -0.005 with rosiglitazone, 0.032 in experiment [6] and 0.102 in experiment [7].

Take NEMP1 (UniProt O14524): the log2 fold change in [1] was 0.007; in the experiment with volasertib, -0.128; in experiment [2], -0.023; with epoxomicin it was 0.015; in experiment [3], 0.08; in experiment [4], 0.018. For the same target, the log2 fold change is -0.003 in experiment [5], 0.048 with rosiglitazone, 0.01 in experiment [6] and -0.106 in [7].

NMNAT1 (UniProt Q9HAN9): the log2 fold change in experiment [1] is 0.302; in the experiment with volasertib, 0.161; in experiment [2], -0.007; in the experiment with epoxomicin, -0.168; in [3] it was -0.06; in experiment [4], 0.098. Also, the log2 fold change is -0.092 in experiment [5], -0.126 in the experiment with rosiglitazone, 0.228 in [6] and 0.053 in [7].

Regarding OXA1L (UniProt Q15070), the log2 fold change was -0.067 in experiment [1]; -0.014 with volasertib; -0.015 in experiment [2]; -0.046 in the experiment with epoxomicin; 0.013 in [3]; -0.012 in experiment [4]. The log2 fold change in experiment [5] was -0.019; with rosiglitazone, 0.016; in experiment [6], -0.027; in [7] it was -0.221 (active).

For NCOR1 (UniProt O75376), the log2 fold change in [1] was -0.034; with volasertib it was -0.021; in experiment [2] it was 0.142; with epoxomicin, 0.07; in experiment [3], -0.066; in experiment [4], 0.046. Besides, the log2 fold change in experiment [5] is 0.048; in the experiment with rosiglitazone, 0.044; in [6] it was 0.033; in experiment [7], -0.045.

On to OSBP (UniProt P22059), for which the log2 fold change in experiment [1] is 0.056; in the experiment with volasertib, 0.377 (active); in experiment [2] it was 0.032; in the experiment with epoxomicin, 0.053; in experiment [3], -0.101; in experiment [4], -0.087. Moreover, the log2 fold change in experiment [5] was 0.013; with rosiglitazone it was 0.038; in experiment [6] it was -0.064; in experiment [7] it was 0.061.

As to MPHOSPH10 (UniProt O00566), the log2 fold change is 0.099 in experiment [1]; -0.155 with volasertib; 0.084 in experiment [2]; -0.26 with epoxomicin; -0.028 in experiment [3]; 0.182 in experiment [4]. In addition, the log2 fold change was -0.012 in [5], 0.089 with rosiglitazone, 0.314 in [6] and 0.133 in experiment [7].

NMD3 (UniProt Q96D46): the log2 fold change in experiment [1] was 0.103; in the experiment with volasertib, 0.151; in experiment [2], -0.009; in the experiment with epoxomicin, 0.042; in [3], -0.029; in experiment [4] it was -0.163. The log2 fold change in experiment [5] was 0.04; with rosiglitazone, 0.064; in experiment [6], -0.138; in experiment [7], 0.114.

As to NDUFB7 (UniProt P17568), the log2 fold change in [1] is -0.053; with volasertib it was -0.004; in experiment [2] it was -0.072; with epoxomicin, -0.066; in experiment [3] it was -0.129; in experiment [4], -0.099. Moreover, the log2 fold change is -0.036 in [5], 0.058 in the experiment with rosiglitazone, -0.058 in experiment [6] and 0.094 in [7].

With NDUFA7 (UniProt O95182), the log2 fold change in experiment [1] was -0.19; with volasertib, -0.109; in experiment [2], -0.023; with epoxomicin, 0.052; in experiment [3], 0; in [4] it was 0.011. The log2 fold change in [5] was 0.01; with rosiglitazone, -0.02; in experiment [6] it was 0.027; in [7], -0.324 (active).

On to NKAP (UniProt Q8N5F7), for which the log2 fold change in experiment [1] is 0.026; with volasertib, -0.3; in experiment [2], 0.082; with epoxomicin it was -0.109; in experiment [3] it was -0.028; in experiment [4] it was 0.092. The log2 fold change is 0.052 in experiment [5], 0.024 in the experiment with rosiglitazone, -0.025 in experiment [6] and -0.164 in [7].

NAP1L1 (UniProt P55209): the log2 fold change in [1] was -0.112; with volasertib it was -0.237 (active); in experiment [2], 0.005; in the experiment with epoxomicin, 0.048; in experiment [3] it was 0.007; in [4], -0.008. Also, the log2 fold change is 0.013 in experiment [5], 0.014 with rosiglitazone, 0.003 in [6] and -0.038 in [7].

Regarding MTHFD1 (UniProt P11586), the log2 fold change is -0.074 in experiment [1]; -0.002 with volasertib; 0.035 in experiment [2]; 0.067 in the experiment with epoxomicin; -0.011 in experiment [3]; -0.159 in experiment [4]. The log2 fold change in [5] was 0.051; with rosiglitazone it was 0.024; in experiment [6], -0.057; in [7] it was 0.004.

Consider NEDD4L (UniProt Q96PU5), for which the log2 fold change was -0.02 in [1]; -0.425 (active) with volasertib; 0.03 in experiment [2]; 0.012 in the experiment with epoxomicin; -0.015 in [3]; -0.09 in experiment [4]. Moreover, the log2 fold change is 0.023 in experiment [5], 0.029 with rosiglitazone, 0.039 in experiment [6] and -0.099 in experiment [7].

These data come from the supplement of paper PMC10849652.
